For one sequence, binding signal results are on record in PMC7862700, “An all-to-all approach to the identification of sequence-specific readers for epigenetic DNA modifications on cytosine”.

Holding throughout (assay): DAPPL (digital affinity profiling via proximity ligation, sequencing); 10 mM Tris-HCl pH 7.5, 50 mM NaCl, 1 mM DTT, 4% glycerol, room temperature, 30 min; GST-TFs on glutathione beads, 16-mer random dsDNA library, 0.1% formaldehyde crosslink after washing; high values mean tight binding
The target in one assay is T1, FLI1 (Homo sapiens, UniProt Q01543 1-452).
T1 sequence: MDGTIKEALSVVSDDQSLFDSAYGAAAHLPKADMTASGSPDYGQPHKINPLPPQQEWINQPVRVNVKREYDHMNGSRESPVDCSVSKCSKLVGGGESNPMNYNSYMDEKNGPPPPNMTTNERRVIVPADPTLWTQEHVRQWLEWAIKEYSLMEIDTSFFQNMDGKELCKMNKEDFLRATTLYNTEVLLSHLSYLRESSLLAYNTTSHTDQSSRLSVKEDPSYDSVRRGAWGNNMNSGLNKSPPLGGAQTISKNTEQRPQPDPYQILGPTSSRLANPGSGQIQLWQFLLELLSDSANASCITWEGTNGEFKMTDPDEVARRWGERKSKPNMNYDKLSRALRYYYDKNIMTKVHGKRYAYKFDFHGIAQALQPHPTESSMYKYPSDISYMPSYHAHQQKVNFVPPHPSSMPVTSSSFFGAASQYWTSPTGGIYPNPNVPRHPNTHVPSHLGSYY
The conditions noted are these: protein: recombinant; tags: N-terminal GST; dsDNA, one strand shown. In a few lines:
(§1)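 In yeast, human transcription factors were expressed with a GST fusion, then pulled down on glutathione beads and given DNA barcodes. Pooled with a tag-only sample, they were exposed to 200 nmole of a 16-mer random double-stranded DNA library (Tris/NaCl/DTT/glycerol buffer, room temperature, 30 min), washed, crosslinked with 0.1% formaldehyde, proximity-ligated using BsaI/T4 ligase for 1 h at 37 °C, PCR-amplified and read on an Illumina NextSeq500. Each hexamer's frequency of reads for a factor, divided by the matching frequency for the tag-only sample, gives the binding signal.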

The target of a further assay is T2, ELK1 (Homo sapiens, UniProt P19419 1-428).
T2 sequence: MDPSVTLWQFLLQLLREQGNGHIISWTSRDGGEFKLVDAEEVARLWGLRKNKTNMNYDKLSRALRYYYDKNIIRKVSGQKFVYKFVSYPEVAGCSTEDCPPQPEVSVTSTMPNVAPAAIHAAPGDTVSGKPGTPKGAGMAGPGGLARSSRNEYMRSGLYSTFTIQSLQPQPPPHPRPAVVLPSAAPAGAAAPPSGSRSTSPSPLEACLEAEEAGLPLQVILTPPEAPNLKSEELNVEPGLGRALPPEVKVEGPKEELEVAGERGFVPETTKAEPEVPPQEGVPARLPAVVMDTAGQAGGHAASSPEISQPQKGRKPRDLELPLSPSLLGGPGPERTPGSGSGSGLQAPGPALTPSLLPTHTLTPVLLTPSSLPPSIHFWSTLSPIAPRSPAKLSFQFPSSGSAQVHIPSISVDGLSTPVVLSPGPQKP
The conditions noted are these: protein: recombinant; tags: N-terminal GST; dsDNA, one strand shown. In short, it runs like this: as §1

The next assay addresses T3, GABPA (Homo sapiens, UniProt Q06546 1-454).
T3 sequence: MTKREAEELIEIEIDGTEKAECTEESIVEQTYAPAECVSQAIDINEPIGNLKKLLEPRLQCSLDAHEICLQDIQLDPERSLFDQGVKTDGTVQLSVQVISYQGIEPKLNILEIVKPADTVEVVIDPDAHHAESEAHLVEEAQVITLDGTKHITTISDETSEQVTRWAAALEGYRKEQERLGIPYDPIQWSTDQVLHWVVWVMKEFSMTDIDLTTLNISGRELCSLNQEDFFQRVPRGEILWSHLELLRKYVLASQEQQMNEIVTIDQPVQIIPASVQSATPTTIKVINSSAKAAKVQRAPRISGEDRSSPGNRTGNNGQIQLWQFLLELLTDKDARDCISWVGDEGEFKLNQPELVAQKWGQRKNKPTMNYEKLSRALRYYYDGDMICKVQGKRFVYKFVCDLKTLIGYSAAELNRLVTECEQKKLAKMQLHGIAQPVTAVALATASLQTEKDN
The conditions noted are these: protein: recombinant; tags: N-terminal GST; dsDNA, one strand shown. In a few lines: as §1

A further assay addresses T4, ERG (Homo sapiens, UniProt P11308 1-479).
T4 sequence: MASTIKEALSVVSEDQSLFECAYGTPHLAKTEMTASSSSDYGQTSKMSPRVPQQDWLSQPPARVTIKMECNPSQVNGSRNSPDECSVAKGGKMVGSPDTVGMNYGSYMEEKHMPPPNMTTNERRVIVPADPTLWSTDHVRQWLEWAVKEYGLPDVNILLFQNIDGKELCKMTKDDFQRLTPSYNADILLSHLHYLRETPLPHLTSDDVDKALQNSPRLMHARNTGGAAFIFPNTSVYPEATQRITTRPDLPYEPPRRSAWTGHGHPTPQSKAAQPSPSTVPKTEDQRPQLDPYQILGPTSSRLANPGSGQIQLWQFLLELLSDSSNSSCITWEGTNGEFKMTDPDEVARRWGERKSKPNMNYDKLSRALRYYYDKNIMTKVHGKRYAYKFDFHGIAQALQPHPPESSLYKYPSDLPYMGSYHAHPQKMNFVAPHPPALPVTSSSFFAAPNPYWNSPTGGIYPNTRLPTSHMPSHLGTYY
The conditions noted are these: protein: recombinant; tags: N-terminal GST; dsDNA, one strand shown. In short, it runs like this:
as §1

The next assay concerns the target ELF1 (Homo sapiens, UniProt P32519 1-619). The conditions noted are these: protein: recombinant; tags: N-terminal GST; dsDNA, one strand shown. In short, it runs like this: as §1
A further assay addresses T5, EHF (Homo sapiens, UniProt Q9NZC4 1-300).
T5 sequence: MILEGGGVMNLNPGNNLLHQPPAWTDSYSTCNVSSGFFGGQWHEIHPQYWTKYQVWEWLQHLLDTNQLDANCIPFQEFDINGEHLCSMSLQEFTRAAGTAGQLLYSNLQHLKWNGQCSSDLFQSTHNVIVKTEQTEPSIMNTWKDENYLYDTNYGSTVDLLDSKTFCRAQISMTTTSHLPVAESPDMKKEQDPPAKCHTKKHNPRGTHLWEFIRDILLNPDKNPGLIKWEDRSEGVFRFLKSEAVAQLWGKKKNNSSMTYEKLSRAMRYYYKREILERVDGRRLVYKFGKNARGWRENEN
The conditions noted are these: protein: recombinant; tags: N-terminal GST; dsDNA, one strand shown. In a few lines:
as §1

In the next assay the target is SPI1 (Homo sapiens, UniProt P17947 1-270). The conditions noted are these: protein: recombinant; tags: N-terminal GST; dsDNA, one strand shown. In a few lines: as §1
Another assay concerns the target SPIB (Homo sapiens, UniProt Q01892 1-262). As to conditions: protein: recombinant; tags: N-terminal GST; dsDNA, one strand shown. In a few lines: as §1
The next assay deals with T6, ELK3 (Homo sapiens, UniProt P41970 1-407).
T6 sequence: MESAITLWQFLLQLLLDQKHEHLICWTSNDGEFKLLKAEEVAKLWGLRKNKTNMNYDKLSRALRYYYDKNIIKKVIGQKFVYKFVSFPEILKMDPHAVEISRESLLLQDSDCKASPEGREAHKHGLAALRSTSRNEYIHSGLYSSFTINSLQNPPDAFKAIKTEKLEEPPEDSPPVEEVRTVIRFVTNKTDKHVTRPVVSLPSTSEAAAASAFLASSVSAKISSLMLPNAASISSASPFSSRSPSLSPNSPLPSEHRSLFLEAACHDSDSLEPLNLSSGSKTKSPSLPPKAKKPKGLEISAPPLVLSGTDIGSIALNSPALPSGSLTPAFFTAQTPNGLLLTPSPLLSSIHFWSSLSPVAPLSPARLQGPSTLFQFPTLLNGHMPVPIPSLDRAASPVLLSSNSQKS
The conditions noted are these: protein: recombinant; tags: N-terminal GST; dsDNA, one strand shown. In a few lines: as §1

The target of a further assay is T7, FEV (Homo sapiens, UniProt Q99581 1-238).
T7 sequence: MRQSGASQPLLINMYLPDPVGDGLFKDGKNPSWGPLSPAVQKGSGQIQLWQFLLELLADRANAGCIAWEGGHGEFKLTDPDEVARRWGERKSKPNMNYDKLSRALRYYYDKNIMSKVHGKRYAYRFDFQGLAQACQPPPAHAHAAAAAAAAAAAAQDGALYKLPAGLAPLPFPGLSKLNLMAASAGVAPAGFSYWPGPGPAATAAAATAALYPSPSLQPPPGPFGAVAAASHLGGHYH
The conditions noted are these: protein: recombinant; tags: N-terminal GST; dsDNA, one strand shown. In short, it runs like this:
as §1

In another assay the target is ETV5 (Homo sapiens, UniProt P41161 1-510). The conditions noted are these: protein: recombinant; tags: N-terminal GST; dsDNA, one strand shown. In short, it runs like this:
as §1

For another assay, the target named is HSF1 (Homo sapiens, UniProt Q00613 1-529). As to conditions: protein: recombinant; tags: N-terminal GST; chain copies: 3; dsDNA, one strand shown. In short, it runs like this: as §1
HSF1, sequence (Q00613 whole entry): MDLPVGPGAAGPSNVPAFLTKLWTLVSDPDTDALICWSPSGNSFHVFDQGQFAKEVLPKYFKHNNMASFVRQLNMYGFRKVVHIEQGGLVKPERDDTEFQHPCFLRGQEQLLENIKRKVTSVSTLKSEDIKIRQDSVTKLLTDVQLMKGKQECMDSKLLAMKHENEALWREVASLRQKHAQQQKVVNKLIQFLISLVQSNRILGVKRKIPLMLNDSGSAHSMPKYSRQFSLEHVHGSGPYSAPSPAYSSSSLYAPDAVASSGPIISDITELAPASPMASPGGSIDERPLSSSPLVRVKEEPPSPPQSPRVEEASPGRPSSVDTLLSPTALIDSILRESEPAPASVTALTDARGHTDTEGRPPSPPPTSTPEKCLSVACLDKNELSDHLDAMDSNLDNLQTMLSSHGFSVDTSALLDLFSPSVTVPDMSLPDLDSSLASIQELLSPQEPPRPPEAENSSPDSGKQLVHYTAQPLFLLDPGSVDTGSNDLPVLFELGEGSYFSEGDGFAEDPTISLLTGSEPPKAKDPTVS
Another assay concerns the target T8, SPIC (Homo sapiens, UniProt Q8N5J4 1-248).
T8 sequence: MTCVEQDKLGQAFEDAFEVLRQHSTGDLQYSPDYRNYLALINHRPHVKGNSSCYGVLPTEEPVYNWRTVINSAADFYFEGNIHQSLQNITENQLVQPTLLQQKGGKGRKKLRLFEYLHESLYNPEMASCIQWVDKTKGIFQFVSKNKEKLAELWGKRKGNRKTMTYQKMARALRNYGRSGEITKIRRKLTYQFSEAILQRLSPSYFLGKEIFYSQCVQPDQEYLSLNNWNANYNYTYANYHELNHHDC
As to conditions: protein: recombinant; tags: N-terminal GST; dsDNA, one strand shown. In a few lines:
as §1

The target of a further assay is ELF4 (Homo sapiens, UniProt Q99607 1-663). As to conditions: protein: recombinant; tags: N-terminal GST; dsDNA, one strand shown. In short, it runs like this:
as §1

A further assay concerns the target T9, ELK4 (Homo sapiens, UniProt P28324-2 1-405).
T9 sequence: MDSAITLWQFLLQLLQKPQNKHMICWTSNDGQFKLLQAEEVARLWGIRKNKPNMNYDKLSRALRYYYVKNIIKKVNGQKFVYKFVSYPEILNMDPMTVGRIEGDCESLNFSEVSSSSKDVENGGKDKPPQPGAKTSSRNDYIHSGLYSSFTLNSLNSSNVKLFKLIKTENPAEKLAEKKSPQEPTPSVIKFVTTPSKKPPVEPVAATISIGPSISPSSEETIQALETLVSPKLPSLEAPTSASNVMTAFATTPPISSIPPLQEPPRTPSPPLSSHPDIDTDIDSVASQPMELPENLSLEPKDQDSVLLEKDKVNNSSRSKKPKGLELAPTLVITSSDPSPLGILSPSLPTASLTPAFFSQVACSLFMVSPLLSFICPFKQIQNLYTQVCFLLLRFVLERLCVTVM
The conditions noted are these: protein: recombinant; tags: N-terminal GST; dsDNA, one strand shown. In short, it runs like this:
as §1

The target of another assay is T10, ETV2 (Homo sapiens, UniProt O00321 1-342).
T10 sequence: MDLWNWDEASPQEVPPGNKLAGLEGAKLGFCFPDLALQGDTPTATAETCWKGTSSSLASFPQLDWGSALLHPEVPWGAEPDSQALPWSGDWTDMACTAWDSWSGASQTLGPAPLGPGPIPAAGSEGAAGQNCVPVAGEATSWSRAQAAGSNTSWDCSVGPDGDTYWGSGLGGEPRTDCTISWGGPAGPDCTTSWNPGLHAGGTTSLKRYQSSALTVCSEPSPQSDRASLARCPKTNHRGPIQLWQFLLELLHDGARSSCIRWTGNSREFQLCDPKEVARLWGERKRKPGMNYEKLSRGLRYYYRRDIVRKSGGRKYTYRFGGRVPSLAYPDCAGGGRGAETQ
The conditions noted are these: protein: recombinant; tags: N-terminal GST; dsDNA, one strand shown. In short, it runs like this:
as §1

Another assay addresses T11, ELF3 (Homo sapiens, UniProt P78545 1-371).
T11 sequence: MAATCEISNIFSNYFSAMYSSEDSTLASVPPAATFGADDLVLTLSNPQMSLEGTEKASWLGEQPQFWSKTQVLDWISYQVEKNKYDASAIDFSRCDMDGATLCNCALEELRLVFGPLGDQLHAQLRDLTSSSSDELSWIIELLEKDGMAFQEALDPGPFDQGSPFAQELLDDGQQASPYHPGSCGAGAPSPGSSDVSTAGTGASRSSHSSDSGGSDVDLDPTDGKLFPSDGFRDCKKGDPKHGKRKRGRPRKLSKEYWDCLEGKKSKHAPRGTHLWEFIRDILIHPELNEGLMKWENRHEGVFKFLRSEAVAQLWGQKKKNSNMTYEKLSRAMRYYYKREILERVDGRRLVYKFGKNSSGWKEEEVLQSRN
The conditions noted are these: protein: recombinant; tags: N-terminal GST; dsDNA, one strand shown. In a few lines:
as §1

Another assay deals with CRX (Homo sapiens, UniProt O43186 1-299). As to conditions: protein: recombinant; tags: N-terminal GST; dsDNA, one strand shown. In a few lines:
as §1

The target in another assay is ETV1 (Homo sapiens, UniProt P50549 1-477). The conditions noted are these: protein: recombinant; tags: N-terminal GST; dsDNA, one strand shown. In short, it runs like this: as §1
ETV1, sequence (P50549 whole entry): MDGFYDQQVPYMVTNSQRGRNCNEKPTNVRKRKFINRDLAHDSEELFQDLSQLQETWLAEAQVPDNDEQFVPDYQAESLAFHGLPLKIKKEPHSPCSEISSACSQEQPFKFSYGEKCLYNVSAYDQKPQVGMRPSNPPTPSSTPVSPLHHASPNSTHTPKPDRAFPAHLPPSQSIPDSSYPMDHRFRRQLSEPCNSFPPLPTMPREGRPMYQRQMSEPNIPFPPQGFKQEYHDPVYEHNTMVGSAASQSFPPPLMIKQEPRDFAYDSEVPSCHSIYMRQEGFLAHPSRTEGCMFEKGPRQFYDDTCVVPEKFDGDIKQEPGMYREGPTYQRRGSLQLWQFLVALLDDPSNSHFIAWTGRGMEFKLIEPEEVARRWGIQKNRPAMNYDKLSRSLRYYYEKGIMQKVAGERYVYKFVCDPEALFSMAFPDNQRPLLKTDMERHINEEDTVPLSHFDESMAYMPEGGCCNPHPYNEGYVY

CRX, sequence (O43186 whole entry): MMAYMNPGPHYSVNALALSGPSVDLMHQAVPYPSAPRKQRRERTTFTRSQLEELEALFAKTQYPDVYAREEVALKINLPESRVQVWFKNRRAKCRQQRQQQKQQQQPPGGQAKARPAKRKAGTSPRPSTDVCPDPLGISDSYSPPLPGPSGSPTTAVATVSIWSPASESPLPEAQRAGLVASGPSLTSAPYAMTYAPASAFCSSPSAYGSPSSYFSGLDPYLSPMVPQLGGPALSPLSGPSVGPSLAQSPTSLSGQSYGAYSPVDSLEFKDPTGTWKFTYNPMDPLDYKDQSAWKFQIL
SPIB, sequence (Q01892 whole entry): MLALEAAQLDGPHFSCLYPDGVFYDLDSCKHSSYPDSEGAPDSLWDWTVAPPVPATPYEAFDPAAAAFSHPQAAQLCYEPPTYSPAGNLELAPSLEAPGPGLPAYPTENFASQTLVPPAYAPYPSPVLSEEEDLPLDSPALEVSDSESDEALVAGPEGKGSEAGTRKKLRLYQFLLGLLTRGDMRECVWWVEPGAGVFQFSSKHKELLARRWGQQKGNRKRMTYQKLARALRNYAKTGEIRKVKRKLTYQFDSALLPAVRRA
ETV5, sequence (P41161 whole entry): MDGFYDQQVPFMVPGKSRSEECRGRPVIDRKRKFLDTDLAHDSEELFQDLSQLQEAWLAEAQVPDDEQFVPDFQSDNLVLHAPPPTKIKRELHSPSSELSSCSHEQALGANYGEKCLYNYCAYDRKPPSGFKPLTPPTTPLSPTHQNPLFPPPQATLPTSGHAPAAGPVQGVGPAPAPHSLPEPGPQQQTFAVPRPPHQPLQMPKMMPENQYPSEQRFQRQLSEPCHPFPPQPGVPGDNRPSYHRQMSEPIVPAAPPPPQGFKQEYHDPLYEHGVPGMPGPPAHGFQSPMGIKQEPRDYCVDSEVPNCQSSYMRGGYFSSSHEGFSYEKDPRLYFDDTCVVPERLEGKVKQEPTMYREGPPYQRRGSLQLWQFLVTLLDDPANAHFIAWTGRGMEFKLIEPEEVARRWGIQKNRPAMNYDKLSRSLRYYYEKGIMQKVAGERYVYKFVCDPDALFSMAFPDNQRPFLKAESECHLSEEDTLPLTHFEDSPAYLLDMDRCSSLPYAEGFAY
ELF4, sequence (Q99607 whole entry): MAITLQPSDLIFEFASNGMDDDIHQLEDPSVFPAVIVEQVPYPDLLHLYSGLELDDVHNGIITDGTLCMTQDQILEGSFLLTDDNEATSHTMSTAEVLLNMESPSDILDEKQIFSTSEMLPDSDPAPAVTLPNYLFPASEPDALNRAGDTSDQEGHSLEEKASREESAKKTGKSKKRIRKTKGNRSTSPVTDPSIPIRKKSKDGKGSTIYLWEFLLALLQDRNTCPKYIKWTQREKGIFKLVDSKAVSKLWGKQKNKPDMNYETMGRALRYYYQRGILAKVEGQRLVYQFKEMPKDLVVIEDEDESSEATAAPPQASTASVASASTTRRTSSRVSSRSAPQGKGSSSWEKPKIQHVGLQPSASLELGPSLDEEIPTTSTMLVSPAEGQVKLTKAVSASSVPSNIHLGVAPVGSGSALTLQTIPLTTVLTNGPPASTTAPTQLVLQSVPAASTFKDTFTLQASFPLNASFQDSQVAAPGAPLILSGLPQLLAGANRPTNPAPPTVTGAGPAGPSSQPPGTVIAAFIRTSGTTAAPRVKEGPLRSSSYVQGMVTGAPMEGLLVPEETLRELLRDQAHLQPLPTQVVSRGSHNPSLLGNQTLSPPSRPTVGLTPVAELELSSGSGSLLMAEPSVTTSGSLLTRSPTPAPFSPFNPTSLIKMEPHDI
ELF1, sequence (P32519 whole entry): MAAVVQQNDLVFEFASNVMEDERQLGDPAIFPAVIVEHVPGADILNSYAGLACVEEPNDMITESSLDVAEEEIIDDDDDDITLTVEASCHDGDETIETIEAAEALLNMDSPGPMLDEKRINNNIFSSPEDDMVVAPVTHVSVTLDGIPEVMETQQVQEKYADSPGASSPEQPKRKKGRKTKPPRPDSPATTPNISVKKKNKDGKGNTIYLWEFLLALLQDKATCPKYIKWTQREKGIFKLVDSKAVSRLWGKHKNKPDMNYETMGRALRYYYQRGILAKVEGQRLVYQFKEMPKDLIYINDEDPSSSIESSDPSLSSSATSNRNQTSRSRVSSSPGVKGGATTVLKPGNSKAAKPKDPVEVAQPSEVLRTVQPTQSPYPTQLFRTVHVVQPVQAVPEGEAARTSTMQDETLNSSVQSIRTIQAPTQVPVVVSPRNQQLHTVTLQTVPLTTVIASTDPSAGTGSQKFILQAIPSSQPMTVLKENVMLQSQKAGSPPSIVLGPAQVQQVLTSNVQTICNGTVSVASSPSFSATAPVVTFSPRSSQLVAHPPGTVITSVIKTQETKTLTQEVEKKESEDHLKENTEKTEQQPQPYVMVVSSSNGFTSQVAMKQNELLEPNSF

Regarding TTCCTC, the binding signal with FLI1 is 2.26 fold enrichment (6-mer frequency, TF over GST control); with ELK1, 2.09 fold enrichment (6-mer frequency, TF over GST control); in the assay with GABPA, 2.1 fold enrichment (6-mer frequency, TF over GST control); with ERG, 2.21 fold enrichment (6-mer frequency, TF over GST control); with ELF1 it was 2.12 fold enrichment (6-mer frequency, TF over GST control); with EHF it was 2.32 fold enrichment (6-mer frequency, TF over GST control). For the same sequence, the binding signal was 4.31 fold enrichment (6-mer frequency, TF over GST control) with SPI1; 2.26 fold enrichment (6-mer frequency, TF over GST control) with SPIB; 2.3 fold enrichment (6-mer frequency, TF over GST control) with ELK3; 2.13 fold enrichment (6-mer frequency, TF over GST control) with FEV; 2.47 fold enrichment (6-mer frequency, TF over GST control) with ETV5; 1.61 fold enrichment (6-mer frequency, TF over GST control) in the assay with HSF1. Besides, the binding signal in the assay with SPIC was 2.72 fold enrichment (6-mer frequency, TF over GST control); with ELF4, 2.16 fold enrichment (6-mer frequency, TF over GST control); with ELK4 it was 2.1 fold enrichment (6-mer frequency, TF over GST control); with ETV2, 2.39 fold enrichment (6-mer frequency, TF over GST control); with ELF3 it was 2.06 fold enrichment (6-mer frequency, TF over GST control); with CRX it was 1.43 fold enrichment (6-mer frequency, TF over GST control). In addition, in the assay with ETV1, the binding signal is 2.27 fold enrichment (6-mer frequency, TF over GST control).
